The campaign covered roughly 5,500 compounds. About 2,000 (36%) were called active. Another 18% or so got no clear call; they are omitted. No stated cut-off is given here; in the data, active means normalized growth mostly below about 0.91 (no sharp cut-off); inconclusive means no clear call, values can overlap the other calls; inactive means mostly above about 0.92. The list shows a part of the results.
Assay: chemical genetic growth profiling, strain panel (AID 1159580);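 further: tested at 20 µM; growth read once vehicle control cultures reached saturation at 30 °C; 1 = growth at the plate median or of vehicle wells; lower values mean less growth of the strain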
Settings: S. cerevisiae deletion strains, growth OD

Measured: normalized growth

Cc1cc(=O)c2c(O)cc(O)c(C)c2o1
inactive: locus YAL021C, strain ccr4, hits give low values 0.976 | locus YAL026C, strain drs2, hits give low values 0.926 | locus YAL030W, strain snc1, hits give low values 0.954 | locus YBL061C, strain skt5, hits give low values 0.951 | locus YBR009C, strain hhf1, hits give low values 0.953 | locus YBR021W, strain FUR4, hits give low values 0.995 | locus YBR023C, strain chs3, hits give low values 0.936 | locus YBR171W, strain sec66, hits give low values 0.921 | locus YBR229C, strain ROT2, hits give low values 0.987 | locus YBR231C, strain swc5, hits give low values 0.924 | locus YBR279W, strain paf1, hits give low values 0.946 | locus YCL011C, strain gbp2, hits give low values 0.951 | locus YCL016C, strain dcc1, hits give low values 0.937 | locus YCL029C, strain bik1, hits give low values 0.994 | locus YCL061C, strain MRC1, hits give low values 0.938 | locus YCL069W, strain vba3, hits give low values 0.982 | locus YCR088W, strain abp1, hits give low values 0.965 | locus YDL005C, strain med2, hits give low values 0.963 | locus YDL035C, strain GPR1, hits give low values 1.02 | locus YDL040C, strain nat1, hits give low values 0.979 | locus YDL074C, strain BRE1, hits give low values 1.02 | locus YDL101C, strain DUN1, hits give low values 0.975 | locus YDL134C, strain PPH21, hits give low values 0.996 | locus YDL185W, strain tfp1, hits give low values 0.962 | locus YDL192W, strain arf1, hits give low values 0.988 | locus YDR001C, strain nth1, hits give low values 0.959 | locus YDR069C, strain doa4, hits give low values 0.962 | locus YDR101C, strain arx1, hits give low values 1.01 | locus YDR159W, strain sac3, hits give low values 0.907 | locus YDR162C, strain NBP2, hits give low values 1.03 | locus YDR297W, strain sur2, hits give low values 0.966 | locus YDR318W, strain mcm21, hits give low values 0.988 | locus YDR334W, strain swr1, hits give low values 0.951 | locus YDR388W, hits give low values 0.98 | locus YDR392W, strain spt3, hits give low values 0.753 | locus YDR502C, strain sam2, hits give low values 0.977 | locus YEL003W, strain gim4, hits give low values 0.95 | locus YEL037C, strain rad23, hits give low values 0.961 | locus YEL061C, strain CIN8 (second series), hits give low values 0.943 | locus YEL061C, strain CIN8, hits give low values 0.993 | locus YER015W, strain faa2, hits give low values 0.95 | locus YER016W, strain bim1, hits give low values 0.937 | locus YER110C, hits give low values 0.968 | locus YER111C, strain swi4, hits give low values 0.934 | locus YER155C, strain BEM2, hits give low values 0.987 | locus YER167W, strain BCK2, hits give low values 1 | locus YFR010W, strain ubp6, hits give low values 0.942 | locus YGL078C, strain dbp3, hits give low values 0.965 | locus YGL086W, strain mad1, hits give low values 1 | locus YGL167C, strain pmr1, hits give low values 0.936 | locus YGL173C, strain kem1, hits give low values 0.946 | locus YGL227W, strain vid30, hits give low values 0.957 | locus YGL240W, strain doc1, hits give low values 0.931 | locus YGL248W, strain PDE1, hits give low values 0.995 | locus YGL253W, strain hxk2, hits give low values 0.962 | locus YGR078C, strain PAC10, hits give low values 0.985 | locus YGR135W, strain pre9, hits give low values 0.965 | locus YGR229C, strain SMI1, hits give low values 1.01 | locus YGR252W, strain gcn5, hits give low values 1.03 | locus YHR013C, strain ard1, hits give low values 1.05 | locus YHR027C, strain rpn1, hits give low values 0.964 | locus YHR030C, strain SLT2, hits give low values 0.996 | locus YHR079C, strain IRE1 (second series), hits give low values 0.988 | locus YHR094C, strain hxt1, hits give low values 0.983 | locus YHR129C, strain ARP1, hits give low values 0.985 | locus YHR200W, strain rpn10, hits give low values 0.96 | locus YIL066C, strain RNR3, hits give low values 0.991 | locus YIL073C, strain SPO22, hits give low values 0.967 | locus YIL125W, strain kgd1, hits give low values 1 | locus YIR030C, strain dcg1, hits give low values 0.973 | locus YJL092W, strain hpr5, hits give low values 0.964 | locus YJL095W, strain BCK1 (second series), hits give low values 0.962 | locus YJL095W, strain BCK1, hits give low values 0.962 | locus YJL115W, strain asf1, hits give low values 0.971 | locus YJL129C, strain trk1, hits give low values 0.901 | locus YJL134W, strain LCB3, hits give low values 0.989 | locus YJL154C, strain vps35, hits give low values 0.977 | locus YJL164C, strain tpk1, hits give low values 0.946 | locus YJL166W, strain qcr8, hits give low values 0.956 | locus YJL168C, strain set2, hits give low values 0.976 | locus YJL187C, strain SWE1 (second series), hits give low values 0.97 | locus YJL187C, strain SWE1, hits give low values 0.935 | locus YJR043C, strain POL32, hits give low values 1.05 | locus YKL009W, strain mrt4, hits give low values 0.954 | locus YKL068W, hits give low values 0.985 | locus YKL085W, strain MDH1 (second series), hits give low values 0.984 | locus YKL085W, strain MDH1, hits give low values 0.984 | locus YKL160W, strain elf1, hits give low values 0.908 | locus YKL190W, strain CNB1, hits give low values 0.993 | locus YKR001C, strain vps1, hits give low values 0.949 | locus YKR026C, strain gcn3, hits give low values 0.96 | locus YKR091W, strain srl3, hits give low values 0.96 | locus YLL001W, strain dnm1, hits give low values 0.944 | locus YLL026W, hits give low values 0.962 | locus YLL041C, strain sdh2, hits give low values 0.971 | locus YLR027C, strain aat2, hits give low values 0.962 | locus YLR039C, strain RIC1, hits give low values 0.919 | locus YLR058C, strain SHM2, hits give low values 0.982 | locus YLR102C, strain apc9, hits give low values 0.982 | locus YLR221C, strain rsa3, hits give low values 0.977 | locus YLR258W, strain gsy2, hits give low values 0.965 | locus YLR268W, strain sec22, hits give low values 1 | locus YLR330W, strain CHS5, hits give low values 0.993 | locus YLR342W, strain FKS1, hits give low values 0.962 | locus YLR357W, strain rsc2, hits give low values 1 | locus YLR370C, strain arc18, hits give low values 0.971 | locus YLR371W, strain rom2, hits give low values 0.983 | locus YLR384C, strain iki3, hits give low values 0.942 | locus YLR418C, strain cdc73, hits give low values 0.925 | locus YML016C, strain PPZ1, hits give low values 0.982 | locus YML032C, strain rad52, hits give low values 0.987 | locus YML120C, strain ndi1, hits give low values 0.949 | locus YML124C, strain tub3, hits give low values 0.98 | locus YMR058W, strain fet3, hits give low values 0.928 | locus YMR078C, strain ctf18, hits give low values 0.989 | locus YMR125W, strain sto1, hits give low values 0.951 | locus YMR129W, hits give low values 0.958 | locus YMR205C, strain PFK2, hits give low values 0.896 | locus YMR223W, strain ubp8, hits give low values 0.97 | locus YMR231W, strain pep5, hits give low values 0.933 | locus YMR263W, strain SAP30, hits give low values 0.965 | locus YMR307W, strain GAS1, hits give low values 1.05 | locus YNL067W, strain RPL9B, hits give low values 0.978 | locus YNL071W, strain lat1, hits give low values 0.938 | locus YNL209W, strain ssb2, hits give low values 0.96 | locus YNL233W, strain BNI4, hits give low values 0.941 | locus YNL248C, strain rpa49, hits give low values 0.929 | locus YNL250W, strain rad50, hits give low values 0.976 | locus YNL271C, strain bni1, hits give low values 0.982 | locus YNL298W, strain CLA4, hits give low values 0.983 | locus YNL307C, strain MCK1, hits give low values 0.956 | locus YNL322C, strain KRE1 (second series), hits give low values 0.971 | locus YNL322C, strain KRE1, hits give low values 1.01 | locus YNR049C, strain mso1, hits give low values 0.969 | locus YNR052C, strain pop2, hits give low values 0.978 | locus YOL006C, strain TOP1, hits give low values 1.09 | locus YOL012C, strain htz1 0.94 | locus YOL147C, strain pex11, hits give low values 0.99 | locus YOR001W, strain rrp6, hits give low values 0.909 | locus YOR061W, strain CKA2, hits give low values 1.02 | locus YOR069W, strain VPS5, hits give low values 0.98 | locus YOR070C, strain gyp1, hits give low values 0.961 | locus YOR080W, strain dia2, hits give low values 0.972 | locus YOR083W, strain WHI5, hits give low values 0.919 | locus YOR106W, strain vam3, hits give low values 0.869 | locus YOR136W, strain idh2, hits give low values 0.981 | locus YOR144C, strain elg1, hits give low values 0.982 | locus YOR184W, strain ser1, hits give low values 1.04 | locus YOR265W, strain rbl2, hits give low values 0.964 | locus YOR290C, strain snf2, hits give low values 0.898 | locus YOR316C, strain cot1, hits give low values 0.969 | locus YPL078C, strain atp4, hits give low values 0.942 | locus YPL106C, strain sse1, hits give low values 0.942 | locus YPL240C, strain hsp82, hits give low values 0.959 | locus YPL241C, strain CIN2, hits give low values 0.998 | locus YPR119W, strain clb2, hits give low values 0.995 | locus YPR141C, strain kar3, hits give low values 0.987 | locus YPR163C, strain tif3, hits give low values 0.992 | locus YPR167C, strain met16, hits give low values 0.979 | strain wtn01, hits give low values 1.01
active: locus YDR137W, strain rgp1, hits give low values 0.504 | locus YDR195W, strain ref2 1.34 [resistant] | locus YDR335W, strain msn5, hits give low values 0.897 | locus YER155C, strain BEM2 (second series), hits give low values 0.808 | locus YHR142W, strain chs7, hits give low values 0.869 | locus YLR262C, strain YPT6 (second series), hits give low values 0.507 | locus YLR320W, strain mms22, hits give low values 0.853 | locus YOR270C, strain vph1, hits give low values 0.729 | locus YPL051W, strain arl3, hits give low values 0.859
